Source: PubChem
USP17 inh: human USP17-like deubiquitinase inhibition. purified USP17, Ub-rhodamine cleavage fluorescence, 3 h. inhibition, % at 50 µM. actives 6.5% (n = 47,000)
Target sequence (A8MUK1 whole entry, looked up): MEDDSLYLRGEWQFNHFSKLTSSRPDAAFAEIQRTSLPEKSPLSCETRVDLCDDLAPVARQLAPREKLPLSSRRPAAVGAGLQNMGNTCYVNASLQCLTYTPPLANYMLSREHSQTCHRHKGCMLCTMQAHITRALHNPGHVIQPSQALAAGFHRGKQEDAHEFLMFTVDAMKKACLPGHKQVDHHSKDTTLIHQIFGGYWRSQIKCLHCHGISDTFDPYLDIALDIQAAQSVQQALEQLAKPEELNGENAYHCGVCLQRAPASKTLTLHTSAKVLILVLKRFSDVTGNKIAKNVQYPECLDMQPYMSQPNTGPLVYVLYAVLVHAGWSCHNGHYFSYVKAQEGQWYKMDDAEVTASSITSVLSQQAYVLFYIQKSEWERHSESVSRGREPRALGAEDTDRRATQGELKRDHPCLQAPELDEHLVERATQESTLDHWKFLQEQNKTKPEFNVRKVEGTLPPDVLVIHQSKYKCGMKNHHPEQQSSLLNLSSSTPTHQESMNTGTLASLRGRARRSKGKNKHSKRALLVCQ
USP30 inh: blocks human USP30 ubiquitin-rhodamine cleavage; Q70CQ3; purified USP30, Ub-rhodamine cleavage fluorescence; inhibition, % at 25 µM; actives 5.3% (n = 47,000); AID 1645860
USP7 inh: inhibitors of human USP7 deubiquitinase | purified USP7, Ub-rhodamine cleavage fluorescence | Q93009 | inhibition, % at 20 µM | actives 0.3% (n = 47,000)
USP10 inh: inhibitors of human USP10 deubiquitinase. Q14694. purified USP10, Ub-rhodamine fluorescence, 60 min. inhibition, % at 20 µM. actives 1.1% (n = 47,000)
UCHL1 inh: human UCHL1 deubiquitinase inhibition | purified UCHL1, Ub-rhodamine cleavage fluorescence | actives 0.2% (n = 47,000) | inhibition, % at 20 µM | P09936
USP8 block: blocks human USP8 ubiquitin-rhodamine cleavage | purified USP8, Ub-rhodamine cleavage fluorescence, 30 min | inhibition, % at 20 µM | actives 4.2% (n = 47,000)
An asterisk follows results filed as active; . = no result given. Most compounds without a hit are left out; they make up all but 12% or so of the library. No stated cut-off is given here; in the data, active means inhibition above about 30%; inactive means the rest.

SMILES	USP17 inh	USP30 inh	USP7 inh	USP10 inh	UCHL1 inh	USP8 block
O=S(=O)(Nc1ccccc1)c1ccc2nncn2c1	-22	-4	-2	0	0	-219
COc1ccc(C(=O)Nc2cccc(/C=C/c3nc4sc5c(c4c(=O)[nH]3)CCCC5)c2)cc1	-50	-294	-10	-6	-10	0
Brc1ccc(Nc2nc(-c3ccccn3)nc3ccccc23)cc1	52*	90*	16	20	4	93*
Cc1cc(NC(=O)c2cccc(N3CCOCC3)n2)n(-c2ccc(Cl)cc2)n1	22	21	8	8	1	52*
CC1(C)CC(=O)c2cnc(NC(=O)c3ccco3)nc2C1	6	9	-5	0	-3	0
CC(NC(=O)COC(=O)c1ccc(O)cc1)c1ccccc1 (centres undefined)	-1	16	5	-3	1	-1
CC(C)c1ccc(CNC(=O)c2nc3ccccc3[nH]2)cc1	50*	3	7	8	2	1
NS(=O)(=O)c1ccc(NC(=O)C2Cc3ccccc3C(=O)O2)cc1 (centres undefined)	16	6	4	18	1	36*
Cc1nc(-c2ccncc2)nc2c1CCC(=O)N2C1CCCC1	11	9	-4	-2	1	17
COc1ccccc1CNC(=O)c1ccccc1OCc1ccc(F)cc1	27	38*	-9	6	4	23
Cc1ccccc1CN1CCN(Cc2c[nH]c3ccccc23)CC1	-2	8	7	0	6	14
Cc1ccc(NC(=O)c2cc(-c3ccncc3)n[nH]2)c(Cl)c1	64*	83*	6	1	0	-1
Cc1cc(NC(=O)/C=C/c2ccccc2)c2ccccc2n1	-23	-53	-1	-7	1	-3
N#Cc1cccc(NC(=O)CC(=O)Nc2ccc3nc4n(c(=O)c3c2)CCCCC4)c1	-1	-35	9	9	0	56*
COc1ccc(CN2C[C@H]3N(c4ncccn4)CCC[C@@]3(C(=O)N(C)C)C2)cc1	-3	-7	-1	-3	-2	-4
COc1ccc(CCN(Cc2ccccc2)S(=O)(=O)c2ccc(S(=O)(=O)N3CCCC3)cc2)cc1OC	16	18	4	0	2	-8
O=C(NCC1CC1)c1ncn2c1CN(CC1CC1)S(=O)(=O)c1ccccc1-2	4	34*	6	0	1	-4
Cc1cccc(NC(=O)COC(=O)c2sc3cc(F)ccc3c2Cl)c1	5	4	6	6	2	2
N=C1/C(=C/c2cn(Cc3ccccc3)c3ccccc23)C(=O)N=C2SC(C(F)(F)F)=NN12	0	-170	10	43*	0	10
Cc1cccc(-c2noc(CCn3c(=O)[nH]c4ccccc4c3=O)n2)c1	61*	18	3	1	0	14
CCn1c(=O)c2nscc2n(CC(=O)Nc2ccc(C)cc2)c1=O	13	19	3	0	3	17
O=C(O)c1ccc(Cl)c(NC(=O)C2COc3ccccc3O2)c1 (centres undefined)	-2	-1	58*	-2	-5	-2
Cc1cc(S(=O)(=O)N2CCC(c3c(C)[nH]c4ccccc34)CC2)ccc1F	-8	-54	-5	-3	1	10
Cc1cc(C(=O)COC(=O)c2ccc(C(C)(C)C)cc2)c(C)n1Cc1ccc2c(c1)OCO2	5	0	3	0	0	34*
CCC(=O)Nc1cccnc1-c1ccc(C(=O)NCc2ccc(F)cc2)cc1	-9	-10	0	1	-4	-9
SMILES	USP17 inh	USP30 inh	USP7 inh	USP10 inh	UCHL1 inh	USP8 block
Cc1cc2cc(CNC(=O)Cc3cccc4ccccc34)ccc2[nH]1	40*	-41	-6	-2	0	27
O=C(c1ccc(S(=O)(=O)N2CCCCC2)cc1)c1nnc(-c2ccc(Cl)cc2)o1	0	30*	5	0	-1	8
Cc1nn(-c2nc3ccccc3o2)c2c1C(c1cccc(F)c1F)CC(=O)N2 (centres undefined)	27	32*	4	5	7	15
COc1ccc(-n2c(=O)c3ccc(C(=O)NCCc4ccccc4)cc3n(CC(=O)Nc3ccc(C)cc3C)c2=O)cc1	8	9	4	8	0	2
Cc1ccc(C2CC(=O)C3=C(C2)Nc2ccccc2N(C(=O)CCC(=O)O)C3c2cccnc2)cc1 (centres undefined)	2	-7	3	4	0	-3
O=C(CNCc1cccc(Cl)c1)N1CCc2ccccc2C1	46*	3	-8	-1	3	72*
CCCCCCCCCCCC1=C(O)C(=O)C=C(O)C1=O	100*	97*	50*	80*	8	60*
N#Cc1cn(CC(=O)N2CCc3ccccc32)c2ccccc12	-18	53*	15	27	1	-109
CSCC[C@H](NC(=O)c1ccc(NC(C)=O)cc1)c1nnc2ccccn12	-2	-1	0	-2	-1	0
CC(C)(C)OC(=O)N1CCN(C(=O)c2cc3c(s2)CN(C2CC2)C3)CC1	6	-6	-34	0	2	1
O=C(COc1ccc(Cl)cc1)Nc1noc(-c2cccs2)n1	48*	44*	21	12	8	85*
O=C(Nc1ccc(S(=O)(=O)N2CCCCC2c2cccnc2)cc1)c1ccc2c(c1)OCO2 (centres undefined)	30	44*	9	4	2	21
Nc1cccnc1Sc1ccccn1	-26	-448	-57	-5	-27	40*
O=[N+]([O-])c1ccc(N2CCN(c3ccc(C(F)(F)F)cn3)CC2)nc1	15	0	10	2	0	17
O=C(Nc1ccc(F)cc1)C1CCCN(S(=O)(=O)N2CCCCCC2)C1 (centres undefined)	-9	15	-16	2	3	6
CC(NC(=O)CSc1nnc(C2CC2)n1Cc1ccccc1)c1ccco1 (centres undefined)	1	-54	-6	-9	-3	6
CCc1cc2cc3c(cc2nc1SCC(=O)Nc1cccc(C(C)=O)c1)OCO3	63*	-1	1	4	-3	4
O=C(O)c1c(CNCc2cccs2)c2ccccc2n1Cc1cccc(F)c1	47*	-2	-176	-10	-136	0
COc1ccc(CNC(=O)CNc2cc(C)nc3nc(-c4cccnc4)nn23)cc1	5	31*	2	1	0	2
Cc1nn(C)cc1C(C)NC(=O)c1cc2c(s1)CN(C1CC1)C2 (centres undefined)	3	-60	-4	-5	1	31*
COc1cccc(-c2cc(C(=O)NC3CCCCCC3)[nH]n2)c1	4	15	9	11	8	6
